The record followed here is PubChem BioAssay (NCATS).

Records with an inconclusive call do not appear. Entries that show only a call come without a potency. Activity calls are given as the source filed them. Calls come from the whole dose curve; as a rule, active = well fitted inhibition curve with a large enough effect; inconclusive = small, poorly fitted or top-dose-only effect; inactive = flat fitted curve, though single readings scatter.

Chain of Phospholipid hydroperoxide glutathione peroxidase GPX4 (Homo sapiens) (P36969 whole entry, looked up): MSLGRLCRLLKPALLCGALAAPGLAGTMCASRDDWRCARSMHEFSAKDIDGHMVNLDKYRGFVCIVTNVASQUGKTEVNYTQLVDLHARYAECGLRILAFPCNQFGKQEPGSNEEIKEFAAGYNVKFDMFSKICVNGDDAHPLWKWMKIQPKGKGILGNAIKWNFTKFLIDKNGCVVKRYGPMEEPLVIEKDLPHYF

The target of this assay is Phospholipid hydroperoxide glutathione peroxidase GPX4 (Homo sapiens) (UniProt P36969). Kind of assay: Primary qHTS Assay for Inhibitors of Recombinant Selenoprotein Glutathione Peroxidase 4 (GPX4) (AID 1845192). Note: nearly all actives have a fitted effect of over 65% in size. The settings on record: recombinant GPX4, GR-coupled NADPH fluorescence, 15 min; series mostly up to 27.8 µM. The gist of the method:
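qHTS, GR-coupled: GPX4 200 nM + cpd 30 min RT → GSH 1 mM, NADPH 0.5 mM, GR 100 nM → CHP 0.5 mM start; fluor 340/450 at t0 and t15 min; no-enzyme wells as control.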
For orientation: In qHTS, concentration-response curves come from the screen itself.
In the case of `CC(C)c1ccc2c(c1)C(O)CC1C(C)(CO)CCCC21C` (stereo not drawn), the Potency entry was “inactive”.

Take `C=C1CCC2C(C)(C(=O)O)CCCC2(C)C1CC/C(C)=C\CO` (stereo not drawn): the Potency result was “inactive”.

As for `COc1cccc(OC)c1-c1cc(C(=O)N[C@@H](CC(C)C)C(=O)O)nn1-c1ccnc2cc(Cl)ccc12`, the Potency entry was “inactive”. In the case of `O=C(/C=C/c1ccccc1)O[C@@H]1[C@@H](CO)O[C@@](CO)(O[C@H]2O[C@H](CO)[C@@H](O)[C@H](O)[C@H]2O)[C@H]1O`, the Potency result was “inactive”. In the case of `CCOC(=O)COc1ccc2c(c1)C[C@@H](NC[C@H](O)c1cccc(Cl)c1)CC2`, the Potency result is “inactive”. The entry for `O=C(O)CCc1c(C(=O)O)[nH]c2cc(Cl)cc(Cl)c12` is “inactive”; for `CCN=C1N[C@@H]2[C@@H](O)[C@H](O)[C@@H](CO)O[C@@H]2S1` it is “inactive”; for `C[C@@H]1O[C@@H](O[C@H]2[C@@H]3C=CO[C@@H](O[C@@H]4O[C@H](CO)[C@@H](O)[C@H](O)[C@H]4O)[C@@H]3[C@@]3(CO)O[C@@H]23)[C@H](OC(=O)/C=C/c2ccc(O)cc2)[C@H](O)[C@H]1O` it is “inactive”.

Turning to `CC(=O)N[C@H](Cc1c[nH]c2ccccc12)C(=O)OCc1cc(C(F)(F)F)cc(C(F)(F)F)c1`, the Potency entry is “inactive”. With `CC1(C(=O)O)CCCC2(C)C3CC4C5CC3(CCC12)CC45C` (stereo not drawn), the Potency result was “inactive”.

For `CC(C)[C@@](O)(c1ccc2cc(OC(F)F)c(OC(F)F)cc2c1)c1cn[nH]n1`, the Potency entry was “inactive”. In the case of `CC(C)C1(O)C=C2C(=O)CC3C(C)(C(=O)O)CCCC3(C)C2CC1` (stereo not drawn), the Potency entry was “inactive”. `C=C1[C@H](OC(C)=O)[C@H]2[C@@H](OC(=O)c3ccccc3)[C@@H](C)C[C@]2(O)[C@@H](OC(C)=O)[C@H](C)/C=C/C(C)(C)C(=O)[C@H](OC(C)=O)[C@H]1OC(C)=O`: the Potency result is “inactive”.

For `CC(=O)OC1C(O)C(C)(O)C(/C=C/C(=O)O)C2(C)CCCC(C)(C)C12` (stereo not drawn), the Potency entry is “inactive”. As to `C/C=C(/C)C(=O)OC1CC(C)(C)CC2C3=CCC4C5(C)CCC(OC6OC(C)C(OC7OC(C(=O)O)C(O)C(OC8OC(CO)C(O)C(O)C8OC8OC(CO)C(O)C(O)C8O)C7O)C(O)C6O)C(C)(C)C5CCC4(C)C3(C)C(OC(=O)/C=C/C=C/C=C/CCC)C(OC(C)=O)C12CO` (stereo not drawn), the Potency entry is “inactive”.

In the case of `COc1cc([C@H]2OC[C@](O)(Cc3ccc(O[C@@H]4O[C@H](CO)[C@@H](O)[C@H](O)[C@H]4O)c(OC)c3)[C@@H]2CO)ccc1O`, the Potency entry is “inactive”.

With `C[C@@H]1O[C@@H](O[C@@H]2[C@@H](O)[C@H](O[C@H]3[C@H](O[C@H]4CC[C@@]5(C)C(CC[C@]6(C)C5CC=C5[C@@H]7CC(C)(C)CC[C@]7(C(=O)O[C@@H]7O[C@H](CO)[C@@H](O)[C@H](O)[C@H]7O)CC[C@]56C)C4(C)C)O[C@H](C(=O)O)[C@@H](O)[C@@H]3O)OC[C@H]2O)[C@H](O)[C@H](O)[C@H]1O` (stereo partly drawn), the Potency result is “inactive”. As for `CC(C)=CC[C@H]1O[C@]2(O)C([C@H]3CCC4[C@@]5(C)CC[C@H](O[C@@H]6O[C@H](CO)[C@H](O)[C@H](O[C@@H]7O[C@H](CO)[C@@H](O)[C@H](O)[C@H]7O)[C@H]6O[C@@H]6O[C@@H](C)[C@H](O)[C@@H](O)[C@H]6O)C(C)(C)C5CC[C@@]4(C)[C@]3(C)[C@H]2O)[C@@]1(C)O` (stereo partly drawn), the Potency entry is “inactive”. Turning to `O=C(O)c1ccnc2cc(C(OCC3CCC(F)(F)CC3)c3ccccc3Cl)[nH]c12` (stereo not drawn), the Potency entry was “inactive”. As to `C=C(C)[C@@H]1CC[C@]2(C(=O)O)CC[C@]3(C)[C@H](CCC4[C@@]5(C)CCC(=O)C(C)(C)C5C(O)C[C@]43C)C12` (stereo partly drawn), the Potency result was “inactive”.

Regarding `CC1(C)C[C@H]2C=C(C=O)[C@]3(C(=O)O)C[C@]3(C)[C@H]2C1`, the Potency entry was “inactive”.

In the case of `CC(=O)O[C@@H](C[C@@H]1C=C(C)C(=O)O1)[C@H](C)[C@H]1CCC2[C@@]3(C)CC[C@H](O[C@@H]4O[C@H](CO)[C@@H](O)[C@H](O)[C@H]4O[C@@H]4O[C@@H](C)[C@H](O)[C@@H](O)[C@H]4O)C(C)(C)C3CC[C@@]2(C)[C@@]12COC(=O)C2` (stereo partly drawn), the Potency entry is “inactive”. As for `C=C1CC[C@@H]2[C@@](C)(CO[C@@H]3O[C@H](CO)[C@@H](O)[C@H](O)[C@H]3O)[C@H](O)CC[C@@]2(C)[C@@H]1CC/C(C)=C/CO[C@@H]1O[C@H](CO)[C@@H](O)[C@H](O)[C@H]1O`, the Potency entry was “inactive”. As for `COC(=O)C1=COC(O[C@@H]2O[C@H](COC(=O)/C=C/c3ccc(O)cc3)[C@@H](O)[C@H](O)[C@H]2O)C2C(CO)=CCC12` (stereo partly drawn), the Potency result was “inactive”. In the case of `C[C@@H]1O[C@@H](O[C@H]2[C@H](Oc3cc(O)c(C(=O)CCc4ccc(O)cc4)c(O)c3)O[C@H](CO)[C@@H](O)[C@@H]2O)[C@H](O)[C@H](O)[C@H]1O`, the Potency result is “inactive”. Regarding `CC(=O)OC1(C)CC(O)C2(O)C=COC(OC3OC(CO)C(O)C(O)C3O)C12` (stereo not drawn), the Potency entry was “inactive”. As to `Cc1cn2cc(CC(=O)N3CCC4(CC3)CN(Cc3ccc(-n5nccn5)cc3Cl)C4)nc2s1`, the Potency entry is “inactive”. Take `C[C@@H]1CC[C@]2(C(=O)O)CC[C@]3(C)C(=CCC4[C@@]5(C)C[C@@H](O)[C@@H](O)C(C)(C)C5CC[C@]43C)C2[C@]1(C)O` (stereo partly drawn): the Potency entry was “inactive”. Turning to `CC1(C)CC(NC(=O)C(=O)Nc2ccc(Cl)cc2)CC(C)(C)N1`, the Potency entry is “inactive”.

Regarding `CCC(C)/C=C(C)/C=C/C(=O)C1CCC(O)C(C)(O)C1=O` (stereo not drawn), the Potency entry was “inactive”. Take `COC(=O)C1=COC(OC2OC(CO)C(O)C(O)C2O)C2C(COC(=O)/C=C/c3ccc(O)c(O)c3)C(O)C(O)C12` (stereo not drawn): the Potency entry was “inactive”. Turning to `CC1(C)O[C@H]2CC(=O)OC[C@@]23C1=C(O)C(=O)[C@]1(C)C3CC[C@@]2(C)[C@H](c3ccoc3)OC(=O)[C@H]3O[C@]321` (stereo partly drawn), the Potency result was “inactive”. For `Cc1nc2ccccc2c(-c2ccc3c4c(ccnc24)CCO3)c1[C@H](OC(C)(C)C)C(=O)O`, the Potency entry was “inactive”. For the molecule `C=C1CC[C@@]2(OC1)O[C@H]1CC3C4CC=C5C[C@@H](O[C@@H]6O[C@@H](C)[C@H](O)[C@@H](O)[C@H]6O)C[C@@H](O[C@@H]6O[C@H](C)[C@H](O)[C@H](O)[C@H]6O[C@@H]6O[C@@H](C)[C@H](O)[C@@H](O)[C@H]6O)[C@]5(C)C4CC[C@]3(C)[C@H]1[C@@H]2C` (stereo partly drawn), the Potency entry is “inactive”. Consider `CC1(C)CC2C3=CCC4[C@@]5(C)CC[C@H](OC6OCC(O)C(OC7OC(CO)C(O)C(O)C7O)C6O)C(C)(C)C5CC[C@@]4(C)[C@]3(C)C[C@H](O)[C@@]2(CO)[C@H](OC(=O)c2ccccc2)C1` (stereo partly drawn), for which the Potency result was “inactive”.

Consider `O=C(O)c1ccncc1Nc1nn(CCN2CCC(F)(F)CC2)c2ccc(F)cc12`, for which the Potency entry was “inactive”. As for `COc1cc(C)c(C(=O)NC2C(C)OC(OC3CCC(C)C4C3C=C(C)C3/C(C)=C\CC/C(C)=C/C5(C)C=C(C(=O)O)C(C)CC56OC(=O)/C(=C(\O)C34C)C6=O)C(O)C2(C)O)c(O)c1` (stereo not drawn), the Potency entry is “inactive”.

On to `C/C=C(/C)C(=O)OC1C2OC2C2(CO2)C2C3OC(=O)C(C)C3CCC12C` (stereo not drawn), for which the Potency entry was “inactive”.
